In PubChem BioAssay (NCATS):
Inconclusive results are not listed. Calls of active or inactive are those of the source. Unless noted, the call rests on the fitted dose curve; in most records, active means well fitted curve in the direction sought with a large enough effect; inconclusive means small, poorly fitted or top-dose-only effect, or another doubt; inactive means no such curve, though single readings can be large; an effect the other way counts as inactive or inconclusive.

Assays:
[1] = target: Cytochrome P450 3A4 (Homo sapiens) (UniProt P08684); experiment: qHTS Assay for Activators of Cytochrome P450 3A4 (AID 885); further: nearly all actives have a fitted effect of over 65% in size
Cytochrome P450 3A4 (Homo sapiens), sequence (P08684 whole entry, looked up): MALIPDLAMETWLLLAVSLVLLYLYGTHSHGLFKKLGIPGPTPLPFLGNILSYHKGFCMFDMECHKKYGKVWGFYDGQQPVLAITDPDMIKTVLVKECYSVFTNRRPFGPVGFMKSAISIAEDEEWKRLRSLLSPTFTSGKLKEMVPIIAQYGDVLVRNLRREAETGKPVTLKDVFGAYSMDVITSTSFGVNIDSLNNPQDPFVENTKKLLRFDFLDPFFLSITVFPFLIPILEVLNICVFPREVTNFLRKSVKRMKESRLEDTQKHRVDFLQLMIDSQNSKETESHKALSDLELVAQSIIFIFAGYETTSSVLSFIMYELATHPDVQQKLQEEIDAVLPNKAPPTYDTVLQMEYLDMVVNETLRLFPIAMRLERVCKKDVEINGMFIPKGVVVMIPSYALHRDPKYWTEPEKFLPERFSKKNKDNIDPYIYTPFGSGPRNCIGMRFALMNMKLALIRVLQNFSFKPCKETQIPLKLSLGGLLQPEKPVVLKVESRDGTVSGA
Method in brief: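 Luminescent readout of luciferin formed from 25 uM Luciferin-PPXE (KM level) by 20 nM CYP3A4 in 200 mM KPO4, with 60 min NADPH-driven reaction at room temperature after 10 min compound exposure. Ketoconazole (57 uM) defined 100% inhibition.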

[2] = Confirmation and Secondary Assay for Modulators of Hemoglobin Beta Chain Splicing at IVS2 654 locus (AID 910);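 further: per-well total GFP intensity by laser scanning cytometry after 2-day treatment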
Method in brief: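 HeLa cells stably carrying EGFP interrupted by mutant beta-globin IVS2-654 intron (CMV-driven) were treated with compound for 2 days at 37C; corrected splicing was scored as total peak GFP intensity per well (488 nm excitation, 500-520 nm emission).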

[3] = Confirmation and Secondary Assay for Modulators of Hemoglobin Beta Chain Splicing at IVS2 705 locus (AID 930);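 further: HeLa cells stably expressing the EGFP-705 splicing reporter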
Method in brief: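 Restored EGFP fluorescence after 2-day compound exposure reports splicing correction in IVS2-705 EGFP reporter HeLa cells; positive control was 500 nM splice-blocking PNA oligo. Signal measured as well total peak GFP intensity (488 nm excitation).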

[4] = target: ATP-dependent 6-phosphofructokinase (Trypanosoma brucei brucei) (UniProt O15648); experiment: qHTS Assay to Find Inhibitors of T. brucei phosphofructokinase: hit validation (AID 492961);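 further: luminescence reports ADP formed as PFK phosphorylates fructose-6-phosphate with ATP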
ATP-dependent 6-phosphofructokinase (Trypanosoma brucei brucei), sequence (O15648 whole entry, looked up): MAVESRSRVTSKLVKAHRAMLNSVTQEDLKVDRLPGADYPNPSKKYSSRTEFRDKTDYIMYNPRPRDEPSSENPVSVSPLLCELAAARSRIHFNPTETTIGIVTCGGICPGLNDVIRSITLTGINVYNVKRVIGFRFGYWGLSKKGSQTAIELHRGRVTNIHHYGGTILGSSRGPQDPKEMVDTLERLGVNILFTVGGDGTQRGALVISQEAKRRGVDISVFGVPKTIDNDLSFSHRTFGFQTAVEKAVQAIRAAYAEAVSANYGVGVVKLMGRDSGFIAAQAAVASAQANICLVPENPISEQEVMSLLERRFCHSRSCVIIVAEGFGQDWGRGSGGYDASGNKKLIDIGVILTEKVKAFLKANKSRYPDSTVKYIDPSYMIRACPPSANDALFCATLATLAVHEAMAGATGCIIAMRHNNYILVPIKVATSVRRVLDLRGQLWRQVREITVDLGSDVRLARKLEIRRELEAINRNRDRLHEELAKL
Method in brief: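 Percent activity derived from corrected luminescence, normalized between 0x and 1x enzyme controls, then fitted to concentration-response curves. Conditions: 1.25 nM PFK, 0.1 mM ATP, 0.5 mM F6P, 45 min RT.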

[5] = target: Luciferin 4-monooxygenase (Photinus pyralis) (UniProt P08659); experiment: Biochemical firefly luciferase enzyme assay for NPC (AID 624030);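 further: purified P. pyralis luciferase at 10 nM with luciferin and ATP substrate; nearly all actives have a fitted effect of over 70% in size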
Luciferin 4-monooxygenase (Photinus pyralis), sequence (P08659 whole entry, looked up): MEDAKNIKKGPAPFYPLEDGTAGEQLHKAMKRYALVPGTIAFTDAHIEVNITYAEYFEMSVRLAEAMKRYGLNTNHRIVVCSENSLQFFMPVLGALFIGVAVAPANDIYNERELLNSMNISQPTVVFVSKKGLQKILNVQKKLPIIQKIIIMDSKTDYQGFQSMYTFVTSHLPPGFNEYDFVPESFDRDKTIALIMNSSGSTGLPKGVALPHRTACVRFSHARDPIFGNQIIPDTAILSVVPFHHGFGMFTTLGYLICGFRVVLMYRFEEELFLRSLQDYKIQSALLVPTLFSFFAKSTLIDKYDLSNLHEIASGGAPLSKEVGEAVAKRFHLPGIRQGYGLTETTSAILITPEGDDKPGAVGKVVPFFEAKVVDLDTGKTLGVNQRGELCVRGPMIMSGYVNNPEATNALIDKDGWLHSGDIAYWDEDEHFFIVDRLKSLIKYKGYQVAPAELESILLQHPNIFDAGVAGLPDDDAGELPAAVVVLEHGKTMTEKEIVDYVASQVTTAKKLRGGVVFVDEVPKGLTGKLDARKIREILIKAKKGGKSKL
Method in brief: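 Counter-screen for direct inhibition of the luciferase enzyme by approved-drug library compounds, run at 10 nM enzyme in 50 mM Tris acetate (final). Luminescence was read within 5 min of enzyme-buffer addition and normalized to PTC124 versus DMSO (0%).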

[6] = S16 Schwann cell PMP22 intronic element beta-lactamase assay (AID 624044; calls by dose curve; further: nearly all actives have a fitted effect of over 15% in size)
Method in brief: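 Beta-lactamase reporter under a PMP22 intronic regulatory element in stable S16 rat Schwann cells; 24 h compound exposure. 460 nm blue signal normalized between DMSO (0%) and potassium clavulanate, with 535 nm FRET tracking viability; curves classed by r2 and response.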

[7] = qHTS profiling for inhibitors of Plasmodium falciparum proliferation (AID 504749); further: nearly all actives have a fitted effect of over 60% in size; further: potency means the concentration at half of the fitted maximal effect; conditions: P. falciparum in erythrocytes, SYBR Green DNA, 72 h; parasite line B
Method in brief: (§1)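 Fluorescence of SYBR Green-bound parasite DNA, read at 485/535 nm, served as the growth measure. Infected erythrocytes were cultured with compound 72 h; artemisinin (0.29 uM) and DMSO wells defined the normalization range.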

3D7 = experiment: as above; conditions: P. falciparum in erythrocytes, SYBR Green DNA, 72 h; series mostly up to 12.8 µM
Method in brief: as §1

7G8 = experiment: as above; conditions: P. falciparum in erythrocytes, SYBR Green DNA, 72 h; series mostly up to 12.8 µM
Method in brief: as §1

CP192 = experiment: as above; conditions: P. falciparum in erythrocytes, SYBR Green DNA, 72 h; series mostly up to 12.8 µM
Method in brief: as §1

CP194 = experiment: as above; conditions: P. falciparum in erythrocytes, SYBR Green DNA, 72 h; series mostly up to 12.8 µM
Method in brief: as §1

CP201 = experiment: as above; conditions: P. falciparum in erythrocytes, SYBR Green DNA, 72 h; series mostly up to 12.8 µM
Method in brief: as §1

CP203 = experiment: as above; conditions: P. falciparum in erythrocytes, SYBR Green DNA, 72 h; series mostly up to 12.8 µM
Method in brief: as §1

CP211 = experiment: as above; conditions: P. falciparum in erythrocytes, SYBR Green DNA, 72 h; series mostly up to 12.8 µM
Method in brief: as §1

CP215 = experiment: as above; conditions: P. falciparum in erythrocytes, SYBR Green DNA, 72 h; series mostly up to 12.8 µM
Method in brief: as §1

CP237 = experiment: as above; conditions: P. falciparum in erythrocytes, SYBR Green DNA, 72 h; series mostly up to 12.8 µM
Method in brief: as §1

CP238 = experiment: as above; conditions: P. falciparum in erythrocytes, SYBR Green DNA, 72 h; series mostly up to 12.8 µM
Method in brief: as §1

CP262 = experiment: as above; conditions: P. falciparum in erythrocytes, SYBR Green DNA, 72 h; series mostly up to 12.8 µM
Method in brief: as §1

CP266 = experiment: as above; conditions: P. falciparum in erythrocytes, SYBR Green DNA, 72 h; series mostly up to 12.8 µM
Method in brief: as §1

CP268 = experiment: as above; conditions: P. falciparum in erythrocytes, SYBR Green DNA, 72 h; series mostly up to 12.8 µM
Method in brief: as §1

CP269 = experiment: as above; conditions: P. falciparum in erythrocytes, SYBR Green DNA, 72 h; series mostly up to 12.8 µM
Method in brief: as §1

CP286 = experiment: as above; conditions: P. falciparum in erythrocytes, SYBR Green DNA, 72 h; series mostly up to 12.8 µM
Method in brief: as §1

CP291 = experiment: as above; conditions: P. falciparum in erythrocytes, SYBR Green DNA, 72 h; series mostly up to 12.8 µM
Method in brief: as §1

CP297 = experiment: as above; conditions: P. falciparum in erythrocytes, SYBR Green DNA, 72 h; series mostly up to 12.8 µM
Method in brief: as §1

CP305 = experiment: as above; conditions: P. falciparum in erythrocytes, SYBR Green DNA, 72 h; series mostly up to 12.8 µM
Method in brief: as §1

CP315 = experiment: as above; conditions: P. falciparum in erythrocytes, SYBR Green DNA, 72 h; series mostly up to 12.8 µM
Method in brief: as §1

CP325 = experiment: as above; conditions: P. falciparum in erythrocytes, SYBR Green DNA, 72 h; series mostly up to 12.8 µM
Method in brief: as §1

CP329 = experiment: as above; conditions: P. falciparum in erythrocytes, SYBR Green DNA, 72 h; series mostly up to 12.8 µM
Method in brief: as §1

DIV14 = experiment: as above; conditions: P. falciparum in erythrocytes, SYBR Green DNA, 72 h; series mostly up to 12.8 µM
Method in brief: as §1

DIV17 = experiment: as above; conditions: P. falciparum in erythrocytes, SYBR Green DNA, 72 h; series mostly up to 12.8 µM
Method in brief: as §1

DIV30 = experiment: as above; conditions: P. falciparum in erythrocytes, SYBR Green DNA, 72 h; series mostly up to 12.8 µM
Method in brief: as §1

FAB9 = experiment: as above; conditions: P. falciparum in erythrocytes, SYBR Green DNA, 72 h; series mostly up to 12.8 µM
Method in brief: as §1

GB4 = experiment: as above; conditions: P. falciparum in erythrocytes, SYBR Green DNA, 72 h; series mostly up to 12.8 µM
Method in brief: as §1

JCK = experiment: as above; conditions: P. falciparum in erythrocytes, SYBR Green DNA, 72 h; series mostly up to 12.8 µM
Method in brief: as §1

P94_40 = experiment: as above; conditions: P. falciparum in erythrocytes, SYBR Green DNA, 72 h; series mostly up to 12.8 µM
Method in brief: as §1

PC26 = experiment: as above; conditions: P. falciparum in erythrocytes, SYBR Green DNA, 72 h; series mostly up to 12.8 µM
Method in brief: as §1

PC49 = experiment: as above; conditions: P. falciparum in erythrocytes, SYBR Green DNA, 72 h; series mostly up to 12.8 µM
Method in brief: as §1

W2 = experiment: as above; conditions: P. falciparum in erythrocytes, SYBR Green DNA, 72 h; series mostly up to 12.8 µM
Method in brief: as §1

Measured: Potency

CC(=O)O[C@@]1(C(C)=O)CCC2C3CC(C)C4=CC(=O)CC[C@@]4(C)C3CC[C@]21C (stereo partly drawn)
active: [7] 12.6 µM | 7G8 7.94 µM | P94_40 12.6 µM
inactive: all other assays above
